The source of these data is article PMC7862700, “An all-to-all approach to the identification of sequence-specific readers for epigenetic DNA modifications on cytosine”.

Holding throughout (experiment): DAPPL (digital affinity profiling via proximity ligation, sequencing); 10 mM Tris-HCl pH 7.5, 50 mM NaCl, 1 mM DTT, 4% glycerol, room temperature, 30 min; GST-TFs on glutathione beads, 16-mer random dsDNA library, 0.1% formaldehyde crosslink after washing; high values mean tight binding
Experiment [1] deals with T1, FLI1 (Homo sapiens, UniProt Q01543 1-452).
T1 sequence: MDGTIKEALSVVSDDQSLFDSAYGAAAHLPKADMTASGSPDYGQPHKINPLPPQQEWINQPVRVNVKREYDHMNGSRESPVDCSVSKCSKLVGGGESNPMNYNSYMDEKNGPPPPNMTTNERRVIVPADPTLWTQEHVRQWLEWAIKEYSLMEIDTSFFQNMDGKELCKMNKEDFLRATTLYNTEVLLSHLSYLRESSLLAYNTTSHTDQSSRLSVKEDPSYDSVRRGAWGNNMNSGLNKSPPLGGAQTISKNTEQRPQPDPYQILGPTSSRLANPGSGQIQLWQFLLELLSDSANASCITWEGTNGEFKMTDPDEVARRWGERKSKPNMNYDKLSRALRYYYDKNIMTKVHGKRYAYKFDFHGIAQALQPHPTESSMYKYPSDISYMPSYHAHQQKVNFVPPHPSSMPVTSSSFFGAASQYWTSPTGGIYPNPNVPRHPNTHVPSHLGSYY
The following applies: protein: recombinant; tags: N-terminal GST; dsDNA, one strand shown. Put shortly:
(§1)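 Sequencing on an Illumina NextSeq500 followed washing, crosslinking with 0.1% formaldehyde, proximity ligation (BsaI/T4 ligase, 1 h, 37 °C) and PCR amplification of pools that had been incubated for 30 min at room temperature with 200 nmole of a random double-stranded 16-mer DNA library in Tris/NaCl/DTT/glycerol buffer. Each pool held DNA-barcoded human transcription factors, expressed in yeast as GST fusions and captured on glutathione beads, plus a tag-only sample. Binding signal is a hexamer's read frequency for a factor divided by its frequency in the tag-only sample.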

The target of experiment [2] is T2, ELK1 (Homo sapiens, UniProt P19419 1-428).
T2 sequence: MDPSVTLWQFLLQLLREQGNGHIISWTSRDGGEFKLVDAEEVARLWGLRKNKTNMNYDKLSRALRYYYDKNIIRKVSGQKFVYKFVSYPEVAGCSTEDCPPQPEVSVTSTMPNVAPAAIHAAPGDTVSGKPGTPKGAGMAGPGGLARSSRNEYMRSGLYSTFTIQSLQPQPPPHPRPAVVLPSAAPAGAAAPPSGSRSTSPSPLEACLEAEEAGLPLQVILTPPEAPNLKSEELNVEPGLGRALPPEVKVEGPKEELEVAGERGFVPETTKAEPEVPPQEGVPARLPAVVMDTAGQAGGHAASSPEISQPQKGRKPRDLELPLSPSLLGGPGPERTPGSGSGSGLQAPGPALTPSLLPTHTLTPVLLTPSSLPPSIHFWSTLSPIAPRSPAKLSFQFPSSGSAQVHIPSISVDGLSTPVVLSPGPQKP
The following applies: protein: recombinant; tags: N-terminal GST; dsDNA, one strand shown. Put shortly: as §1

Experiment [3] addresses T3, GABPA (Homo sapiens, UniProt Q06546 1-454).
T3 sequence: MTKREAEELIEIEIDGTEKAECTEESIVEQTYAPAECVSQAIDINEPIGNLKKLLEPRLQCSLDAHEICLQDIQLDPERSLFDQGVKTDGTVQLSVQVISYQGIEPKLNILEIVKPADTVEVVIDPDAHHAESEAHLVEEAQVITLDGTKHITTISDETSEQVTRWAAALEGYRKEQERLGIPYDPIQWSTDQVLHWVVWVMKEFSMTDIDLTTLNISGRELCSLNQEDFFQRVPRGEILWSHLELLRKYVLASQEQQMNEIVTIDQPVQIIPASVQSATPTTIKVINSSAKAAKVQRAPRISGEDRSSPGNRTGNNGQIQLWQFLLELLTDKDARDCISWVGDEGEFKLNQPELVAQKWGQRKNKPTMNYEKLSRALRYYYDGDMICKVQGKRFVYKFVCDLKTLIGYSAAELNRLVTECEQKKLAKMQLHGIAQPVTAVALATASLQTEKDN
The following applies: protein: recombinant; tags: N-terminal GST; dsDNA, one strand shown. In short, it runs like this: as §1

Experiment [4] has as its target T4, ERG (Homo sapiens, UniProt P11308 1-479).
T4 sequence: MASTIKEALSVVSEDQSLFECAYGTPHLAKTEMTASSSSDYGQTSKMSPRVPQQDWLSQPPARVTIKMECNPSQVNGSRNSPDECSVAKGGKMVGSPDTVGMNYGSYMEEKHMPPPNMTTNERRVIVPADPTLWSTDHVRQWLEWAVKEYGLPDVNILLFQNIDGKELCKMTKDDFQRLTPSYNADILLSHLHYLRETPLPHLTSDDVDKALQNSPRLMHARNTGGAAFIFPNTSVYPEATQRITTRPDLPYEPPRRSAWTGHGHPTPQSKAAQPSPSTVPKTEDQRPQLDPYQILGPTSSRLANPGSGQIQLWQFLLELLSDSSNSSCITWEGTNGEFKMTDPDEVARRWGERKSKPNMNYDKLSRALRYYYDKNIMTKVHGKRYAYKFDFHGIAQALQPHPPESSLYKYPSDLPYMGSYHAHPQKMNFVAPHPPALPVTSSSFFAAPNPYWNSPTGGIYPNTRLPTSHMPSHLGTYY
The following applies: protein: recombinant; tags: N-terminal GST; dsDNA, one strand shown. Put shortly:
as §1

For experiment [5], the target named is ELF1 (Homo sapiens, UniProt P32519 1-619). The settings on record: protein: recombinant; tags: N-terminal GST; dsDNA, one strand shown. In short, it runs like this:
as §1

Experiment [6] deals with T5, EHF (Homo sapiens, UniProt Q9NZC4 1-300).
T5 sequence: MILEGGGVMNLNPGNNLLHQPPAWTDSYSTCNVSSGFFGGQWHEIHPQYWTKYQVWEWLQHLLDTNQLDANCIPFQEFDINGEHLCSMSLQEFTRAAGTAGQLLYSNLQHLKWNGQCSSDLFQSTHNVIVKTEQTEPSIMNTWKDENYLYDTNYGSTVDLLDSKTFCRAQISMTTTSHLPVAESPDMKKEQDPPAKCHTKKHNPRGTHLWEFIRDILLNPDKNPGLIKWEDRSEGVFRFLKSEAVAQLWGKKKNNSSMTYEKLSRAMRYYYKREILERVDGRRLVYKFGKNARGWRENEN
The settings on record: protein: recombinant; tags: N-terminal GST; dsDNA, one strand shown. Put shortly:
as §1

The target in experiment [7] is SPI1 (Homo sapiens, UniProt P17947 1-270). The following applies: protein: recombinant; tags: N-terminal GST; dsDNA, one strand shown. In short, it runs like this:
as §1

Experiment [8] has as its target SPIB (Homo sapiens, UniProt Q01892 1-262). The following applies: protein: recombinant; tags: N-terminal GST; dsDNA, one strand shown. In short, it runs like this:
as §1

Experiment [9] deals with T6, ELK3 (Homo sapiens, UniProt P41970 1-407).
T6 sequence: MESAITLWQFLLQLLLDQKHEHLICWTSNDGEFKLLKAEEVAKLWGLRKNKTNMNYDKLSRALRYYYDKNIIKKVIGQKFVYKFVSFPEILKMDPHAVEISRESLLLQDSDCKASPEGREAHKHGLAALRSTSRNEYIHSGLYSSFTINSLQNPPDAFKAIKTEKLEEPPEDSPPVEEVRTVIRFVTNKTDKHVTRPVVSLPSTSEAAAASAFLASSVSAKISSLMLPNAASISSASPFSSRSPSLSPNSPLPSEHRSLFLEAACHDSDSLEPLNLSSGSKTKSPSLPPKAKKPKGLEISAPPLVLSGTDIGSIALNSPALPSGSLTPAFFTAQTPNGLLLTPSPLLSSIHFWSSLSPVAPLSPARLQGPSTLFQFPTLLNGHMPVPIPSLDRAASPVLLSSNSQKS
The following applies: protein: recombinant; tags: N-terminal GST; dsDNA, one strand shown. In short, it runs like this: as §1

Experiment [10] concerns the target T7, FEV (Homo sapiens, UniProt Q99581 1-238).
T7 sequence: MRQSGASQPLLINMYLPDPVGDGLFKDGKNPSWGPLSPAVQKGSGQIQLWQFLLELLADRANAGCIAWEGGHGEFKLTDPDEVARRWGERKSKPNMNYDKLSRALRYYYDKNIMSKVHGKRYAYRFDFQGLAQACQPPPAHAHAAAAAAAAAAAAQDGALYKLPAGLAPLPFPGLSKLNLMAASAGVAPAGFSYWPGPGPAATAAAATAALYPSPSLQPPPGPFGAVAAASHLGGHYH
The following applies: protein: recombinant; tags: N-terminal GST; dsDNA, one strand shown. In short, it runs like this:
as §1

In experiment [11] the target is ETV5 (Homo sapiens, UniProt P41161 1-510). The following applies: protein: recombinant; tags: N-terminal GST; dsDNA, one strand shown. In short, it runs like this:
as §1

For experiment [12], the target named is HSF1 (Homo sapiens, UniProt Q00613 1-529). The settings on record: protein: recombinant; tags: N-terminal GST; chain copies: 3; dsDNA, one strand shown. In short, it runs like this:
as §1

Experiment [13] has as its target T8, SPIC (Homo sapiens, UniProt Q8N5J4 1-248).
T8 sequence: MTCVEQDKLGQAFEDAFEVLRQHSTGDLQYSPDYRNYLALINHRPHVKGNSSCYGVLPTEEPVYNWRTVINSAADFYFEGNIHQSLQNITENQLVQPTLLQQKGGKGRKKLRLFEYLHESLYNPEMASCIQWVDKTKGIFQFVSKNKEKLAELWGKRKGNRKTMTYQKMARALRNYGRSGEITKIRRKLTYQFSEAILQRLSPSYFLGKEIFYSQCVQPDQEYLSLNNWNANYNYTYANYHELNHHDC
The following applies: protein: recombinant; tags: N-terminal GST; dsDNA, one strand shown. Put shortly:
as §1

Experiment [14] concerns the target ELF4 (Homo sapiens, UniProt Q99607 1-663). The following applies: protein: recombinant; tags: N-terminal GST; dsDNA, one strand shown. In short, it runs like this:
as §1

The target of experiment [15] is T9, ELK4 (Homo sapiens, UniProt P28324-2 1-405).
T9 sequence: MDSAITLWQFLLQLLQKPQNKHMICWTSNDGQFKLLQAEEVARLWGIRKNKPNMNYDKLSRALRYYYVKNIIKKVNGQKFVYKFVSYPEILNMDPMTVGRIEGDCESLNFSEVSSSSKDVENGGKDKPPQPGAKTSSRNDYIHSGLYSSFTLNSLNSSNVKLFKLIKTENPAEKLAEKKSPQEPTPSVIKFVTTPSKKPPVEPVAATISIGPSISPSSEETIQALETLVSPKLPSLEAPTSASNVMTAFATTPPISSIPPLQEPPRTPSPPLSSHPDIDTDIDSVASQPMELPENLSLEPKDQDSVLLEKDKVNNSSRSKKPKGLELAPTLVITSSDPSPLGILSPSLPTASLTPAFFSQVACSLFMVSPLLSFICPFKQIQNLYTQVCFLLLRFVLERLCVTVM
The following applies: protein: recombinant; tags: N-terminal GST; dsDNA, one strand shown. In short, it runs like this: as §1

The target of experiment [16] is T10, ETV2 (Homo sapiens, UniProt O00321 1-342).
T10 sequence: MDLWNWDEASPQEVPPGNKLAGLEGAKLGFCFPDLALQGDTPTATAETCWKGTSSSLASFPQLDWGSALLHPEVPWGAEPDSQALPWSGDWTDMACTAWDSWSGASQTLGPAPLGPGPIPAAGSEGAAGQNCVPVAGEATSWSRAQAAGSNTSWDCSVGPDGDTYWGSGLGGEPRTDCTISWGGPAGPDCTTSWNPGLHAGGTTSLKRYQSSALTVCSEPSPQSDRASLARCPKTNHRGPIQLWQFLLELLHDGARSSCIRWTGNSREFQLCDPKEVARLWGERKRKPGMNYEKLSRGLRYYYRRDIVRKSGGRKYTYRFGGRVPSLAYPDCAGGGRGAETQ
The settings on record: protein: recombinant; tags: N-terminal GST; dsDNA, one strand shown. In short, it runs like this: as §1

Experiment [17] addresses CRX (Homo sapiens, UniProt O43186 1-299). The following applies: protein: recombinant; tags: N-terminal GST; dsDNA, one strand shown. Put shortly:
as §1

For experiment [18], the target named is ETV1 (Homo sapiens, UniProt P50549 1-477). The following applies: protein: recombinant; tags: N-terminal GST; dsDNA, one strand shown. Put shortly:
as §1

ELF4, sequence (Q99607 whole entry): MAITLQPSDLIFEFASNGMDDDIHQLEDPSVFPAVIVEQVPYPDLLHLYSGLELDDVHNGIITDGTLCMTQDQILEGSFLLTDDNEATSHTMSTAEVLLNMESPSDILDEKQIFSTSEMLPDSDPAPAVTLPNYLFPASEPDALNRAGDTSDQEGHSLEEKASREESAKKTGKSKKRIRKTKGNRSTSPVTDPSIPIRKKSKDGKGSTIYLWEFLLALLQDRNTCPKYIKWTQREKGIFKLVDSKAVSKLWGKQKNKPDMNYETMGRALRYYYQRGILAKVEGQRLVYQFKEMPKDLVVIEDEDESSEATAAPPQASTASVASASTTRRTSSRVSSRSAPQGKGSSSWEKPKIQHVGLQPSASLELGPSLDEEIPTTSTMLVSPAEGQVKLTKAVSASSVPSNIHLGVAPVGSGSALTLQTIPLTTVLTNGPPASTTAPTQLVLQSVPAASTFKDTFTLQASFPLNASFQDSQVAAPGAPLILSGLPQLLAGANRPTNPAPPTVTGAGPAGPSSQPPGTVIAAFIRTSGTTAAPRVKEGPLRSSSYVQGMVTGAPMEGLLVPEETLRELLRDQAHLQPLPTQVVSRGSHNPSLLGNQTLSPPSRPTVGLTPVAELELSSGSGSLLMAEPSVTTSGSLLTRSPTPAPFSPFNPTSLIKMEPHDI
ELF1, sequence (P32519 whole entry): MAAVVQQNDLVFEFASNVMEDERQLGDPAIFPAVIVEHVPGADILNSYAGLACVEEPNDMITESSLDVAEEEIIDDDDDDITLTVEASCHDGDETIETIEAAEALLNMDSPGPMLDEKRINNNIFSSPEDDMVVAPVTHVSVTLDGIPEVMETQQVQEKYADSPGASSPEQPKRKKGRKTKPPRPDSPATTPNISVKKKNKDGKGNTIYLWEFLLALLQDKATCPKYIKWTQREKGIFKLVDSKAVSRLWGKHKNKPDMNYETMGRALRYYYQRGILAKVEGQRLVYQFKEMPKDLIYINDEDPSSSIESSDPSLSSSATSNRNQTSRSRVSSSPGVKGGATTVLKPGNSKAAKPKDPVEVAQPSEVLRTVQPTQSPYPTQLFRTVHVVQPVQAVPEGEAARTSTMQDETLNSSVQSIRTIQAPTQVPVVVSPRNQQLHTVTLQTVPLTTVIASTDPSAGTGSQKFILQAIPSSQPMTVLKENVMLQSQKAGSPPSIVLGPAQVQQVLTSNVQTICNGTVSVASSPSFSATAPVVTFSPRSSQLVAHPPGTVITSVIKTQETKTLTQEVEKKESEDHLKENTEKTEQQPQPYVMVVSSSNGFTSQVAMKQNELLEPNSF
CRX, sequence (O43186 whole entry): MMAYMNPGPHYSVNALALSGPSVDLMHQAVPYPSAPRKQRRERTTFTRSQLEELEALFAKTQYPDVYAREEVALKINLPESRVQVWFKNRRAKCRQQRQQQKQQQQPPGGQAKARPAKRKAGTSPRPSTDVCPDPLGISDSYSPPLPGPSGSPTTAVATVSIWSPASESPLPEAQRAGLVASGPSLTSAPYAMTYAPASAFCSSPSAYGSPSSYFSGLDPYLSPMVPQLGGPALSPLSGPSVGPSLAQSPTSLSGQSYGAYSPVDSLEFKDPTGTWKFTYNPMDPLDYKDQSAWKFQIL
HSF1, sequence (Q00613 whole entry): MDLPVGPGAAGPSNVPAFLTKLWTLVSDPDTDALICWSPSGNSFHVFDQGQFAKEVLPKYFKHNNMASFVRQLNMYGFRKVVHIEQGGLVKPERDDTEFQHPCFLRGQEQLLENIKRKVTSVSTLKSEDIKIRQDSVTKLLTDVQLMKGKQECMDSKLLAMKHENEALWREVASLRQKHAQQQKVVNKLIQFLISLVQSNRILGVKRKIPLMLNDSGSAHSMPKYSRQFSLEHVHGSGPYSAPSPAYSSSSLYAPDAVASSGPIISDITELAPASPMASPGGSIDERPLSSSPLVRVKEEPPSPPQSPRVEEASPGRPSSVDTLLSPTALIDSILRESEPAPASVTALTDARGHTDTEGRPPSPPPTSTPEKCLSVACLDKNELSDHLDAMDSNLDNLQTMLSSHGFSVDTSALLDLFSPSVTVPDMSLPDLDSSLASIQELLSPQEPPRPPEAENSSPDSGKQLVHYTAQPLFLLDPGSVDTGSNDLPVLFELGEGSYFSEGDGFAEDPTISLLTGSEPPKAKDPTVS
ETV1, sequence (P50549 whole entry): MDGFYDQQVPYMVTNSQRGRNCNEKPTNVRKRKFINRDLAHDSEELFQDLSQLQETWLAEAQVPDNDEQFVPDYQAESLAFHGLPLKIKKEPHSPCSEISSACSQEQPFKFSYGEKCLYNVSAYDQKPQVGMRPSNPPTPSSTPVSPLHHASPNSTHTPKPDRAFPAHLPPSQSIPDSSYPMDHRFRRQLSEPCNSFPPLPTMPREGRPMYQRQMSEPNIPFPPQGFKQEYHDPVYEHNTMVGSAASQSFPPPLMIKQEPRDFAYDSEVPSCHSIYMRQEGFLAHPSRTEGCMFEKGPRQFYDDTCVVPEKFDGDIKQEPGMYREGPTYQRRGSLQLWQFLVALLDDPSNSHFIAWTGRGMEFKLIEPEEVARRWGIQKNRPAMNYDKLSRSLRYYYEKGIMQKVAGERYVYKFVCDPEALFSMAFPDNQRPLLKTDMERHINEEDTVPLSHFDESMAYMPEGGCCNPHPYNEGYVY
SPIB, sequence (Q01892 whole entry): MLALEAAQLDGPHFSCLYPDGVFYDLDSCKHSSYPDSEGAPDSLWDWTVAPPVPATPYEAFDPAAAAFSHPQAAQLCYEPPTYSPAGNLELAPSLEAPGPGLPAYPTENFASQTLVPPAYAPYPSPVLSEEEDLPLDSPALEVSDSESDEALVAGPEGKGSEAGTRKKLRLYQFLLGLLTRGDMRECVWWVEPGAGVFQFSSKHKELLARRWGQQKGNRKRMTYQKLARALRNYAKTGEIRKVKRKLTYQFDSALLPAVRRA
ETV5, sequence (P41161 whole entry): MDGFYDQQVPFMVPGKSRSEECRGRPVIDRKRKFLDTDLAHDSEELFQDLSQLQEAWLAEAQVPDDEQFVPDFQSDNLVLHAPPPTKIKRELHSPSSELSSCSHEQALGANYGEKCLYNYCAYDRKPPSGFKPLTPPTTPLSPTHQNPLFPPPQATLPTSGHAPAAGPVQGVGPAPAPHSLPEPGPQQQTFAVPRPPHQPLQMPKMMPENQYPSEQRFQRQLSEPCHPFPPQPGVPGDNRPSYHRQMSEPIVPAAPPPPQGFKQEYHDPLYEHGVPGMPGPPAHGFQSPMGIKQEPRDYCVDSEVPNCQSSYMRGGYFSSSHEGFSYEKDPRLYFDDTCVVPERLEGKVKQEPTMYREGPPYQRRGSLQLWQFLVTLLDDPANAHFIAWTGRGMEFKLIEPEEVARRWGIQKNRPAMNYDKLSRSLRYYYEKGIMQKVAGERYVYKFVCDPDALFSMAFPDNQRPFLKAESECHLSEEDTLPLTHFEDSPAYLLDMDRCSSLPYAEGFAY

For the sequence TCGATA, the binding signal in [1] was 1.17 fold enrichment (6-mer frequency, TF over GST control); in [2], 1.03 fold enrichment (6-mer frequency, TF over GST control); in experiment [3], 1.08 fold enrichment (6-mer frequency, TF over GST control); in [4] it was 1.1 fold enrichment (6-mer frequency, TF over GST control); in experiment [5], 1.11 fold enrichment (6-mer frequency, TF over GST control); in [6] it was 1.12 fold enrichment (6-mer frequency, TF over GST control). In addition, the binding signal in [7] is 1.12 fold enrichment (6-mer frequency, TF over GST control); in [8], 1.03 fold enrichment (6-mer frequency, TF over GST control); in experiment [9], 1.06 fold enrichment (6-mer frequency, TF over GST control); in experiment [10], 1.05 fold enrichment (6-mer frequency, TF over GST control); in experiment [11], 1.07 fold enrichment (6-mer frequency, TF over GST control); in [12] it was 1.35 fold enrichment (6-mer frequency, TF over GST control). Also, the binding signal in [13] was 1.28 fold enrichment (6-mer frequency, TF over GST control); in experiment [14] it was 1.15 fold enrichment (6-mer frequency, TF over GST control); in experiment [15], 1.16 fold enrichment (6-mer frequency, TF over GST control); in experiment [16], 1.16 fold enrichment (6-mer frequency, TF over GST control); in experiment [17] it was 1.24 fold enrichment (6-mer frequency, TF over GST control); in [18] it was 1.03 fold enrichment (6-mer frequency, TF over GST control).
